PubChem BioAssay AID1224860 (National Center for Advancing Translational Sciences (NCATS), 2016)
Inconclusive results are not listed. Entries that show only a call come without a potency. The source made the active and inactive calls. The call rests on the fitted dose curve; in most records, active means well fitted cell-killing curve with a large enough effect; inconclusive means small, poorly fitted or top-dose-only effect; inactive means flat fitted curve, though single readings scatter.

Experiment: Compound cytotoxicity measured by an ATP content assay as a counter-screen for lead compounds in human iPSC derived neural progenitor cells (hNPCs)
Settings: human iPSC-derived NPC viability, ATP luminescence; series mostly up to 46.1 µM
Experimental: National Center for Advancing Translational Sciences [NCATS] Johns Hopkins University School of Medicine Florida State University Assay Overview: Many compounds can cause cytotoxicity at high compound concentrations. […] The compound cytotoxicity may also cause side effects or toxicity in human. Thus, the compound cytotoxicity needs to be measured in each cell type and each compound incubation time - same as these in the compound screening assay. The compound cytotoxicity can be measured by cell viability assays such as the ATP content assay. We use an ATP content assay kit for cell viability measurement. It measures ATP content (level) in human iPSC derived neural progenitor cells (hNPCs) using a luminescence readout that is proportional to viable cell numbers. Decrease in the luminescence signal after the compound treatment indicates reduced cell viability and cell death caused by compound treatment.
Assay Protocol Summary: The medium for hNPCs consists of DMEM/F12, N2 supplement (ThermoFisher, Cat.# 17502048), NEAA (ThermoFisher, Cat. # 11140050), 2 ug/ml heparin, 2 uM cyclopamine, and B27 (ThermoFisher, Cat. # 17504044). The ATP content assay kit (PerkinElmer, Cat.# 6016731) was used to determine cell viability. The reagent was reconstituted and prepared as described by the manufacturer. Cells were seeded in 384- or 1536-well assay plates and cultured at 37 C with 5% CO2 for 16 to 20 hours. The typical cell seeding density in the 1536-well plate assay is 350 cells/well in 3 ul medium for hNPCs in the tissue cultured treated/PDL coated plates. Compounds were added to cells and incubated for a specific time such as 6, 24, or 72 hours before addition of the reagent mixture of the ATP content assay kit at 1:1 ratio. After incubation at room temperature for 10 minutes, the luminescence intensity in assay plates was measured using a ViewLux plate reader (PerkinElmer). […] The percentage inhibitions of the decreased cell viability by small molecules were then calculated that indicate compound cytotoxicity.

Structure (SMILES) | Potency
Cc1nc(N)sc1-c1ccnc(Nc2ccc(N3CCOCC3)cc2)n1 | inactive
CC[C@]1(O)C[C@H]2CN(CCc3c([nH]c4ccccc34)[C@@](C(=O)OC)(c3cc4c(cc3OC)N(C=O)[C@H]3[C@@](O)(C(=O)OC)[C@H](OC(C)=O)[C@]5(CC)C=CCN6CC[C@]43[C@@H]65)C2)C1 | inactive
O=C1C[C@@H](c2ccc(O)cc2)Oc2cc(O)cc(O)c21 | inactive
COc1ccc2nc(NC(=O)Nc3ccccc3)sc2c1 | 7.74 µM (active)
CCCCCCCCCCCC(=O)[O][Sn]([CH2]CCC)([CH2]CCC)[O]C(=O)CCCCCCCCCCC | inactive
O=C(Nc1ccc(C(=O)O)c(O)c1)c1ccccc1 | inactive
COCCn1c2c([n+](Cc3cnccn3)c1C)C(=O)c1ccccc1C2=O | 0.69 µM (active)
CC(=O)Oc1cccc2c1C(=O)c1c(OC(C)=O)cc(C(=O)O)cc1C2=O | inactive
O=C(O)c1ccccc1NCCc1ccccc1 | inactive
Cc1[nH]c(C=C2C(=O)Nc3ccccc32)c(C)c1CCC(=O)O | inactive
C=CCCCCCCCCC(=O)O | inactive
C[C@@H](N)c1ccc(C(=O)Nc2ccnc3[nH]ccc23)cc1 | inactive
CC(=O)Nc1ccc([C@H](C)C(=O)Nc2ncc(C(C)C)s2)cc1 | inactive
O=C(Nc1ncc([N+](=O)[O-])s1)c1cccs1 | inactive
CC(=Cc1ccccc1)C=C1SC(=S)N(CC(=O)O)C1=O | inactive
O=C(Nc1ccc([N+](=O)[O-])cc1Cl)c1cc(Cl)ccc1O | 8.69 µM (active)
O=C(O)CCC(=O)c1ccc(-c2ccccc2)cc1 | inactive
CCOC1OC(=O)C[C@H]1NC(=O)[C@@H]1CCCN1C(=O)[C@@H](NC(=O)c1ccc(N)c(Cl)c1)C(C)(C)C (stereo not given in full) | inactive
N#C/C(=C\c1ccc(O)c(O)c1)C(=O)Nc1ccccc1 | inactive
NC(N)=NN=C(/C=C/c1ccc([N+](=O)[O-])o1)/C=C/c1ccc([N+](=O)[O-])o1 | 1.95 µM (active)

Structure (SMILES) | Potency
CCCCCCCC/C=C/C(=O)O | inactive
CC(C)(C)COc1ccc(-n2cc(C(=O)O)cn2)cc1C#N | inactive
O=C(O)Cc1ccc(-c2ccccc2)cc1 | inactive
CNC(=O)c1ccccc1Sc1ccc2c(/C=C/c3ccccn3)n[nH]c2c1 | 7.74 µM (active)
O=C1c2ccccc2-[n+]2ccc3c([nH]c4ccccc43)c21 | 2.18 µM (active)
O=c1oc2cc(O)ccc2s1 | inactive
CC(C(=O)O)c1ccc(C(=O)c2ccccc2)s1 (stereo not given) | inactive
CC1=C(CO)C(=O)O[C@@H]([C@@H](C)[C@H]2CC[C@H]3[C@@H]4C[C@H]5O[C@]56[C@@H](O)C=CC(=O)[C@]6(C)[C@@H]4CC[C@]23C)C1 | inactive
O=C(O)c1ccccc1Nc1cccc(C(F)(F)F)c1 | inactive
Nc1ncnc2c1ncn2[C@@H]1O[C@@H](CO)[C@H](O)[C@H]1O | inactive
Oc1cc(O)cc(/C=C/c2ccc(O)c(O)c2)c1 | 7.74 µM (active)
O=C(/C=C/c1ccccc1)NCCO | inactive
C[C@H](NC(=O)C(=O)Nc1ccccc1C(C)(C)C)C(=O)N[C@@H](CC(=O)O)C(=O)COc1c(F)c(F)cc(F)c1F | inactive
Oc1ccc(/C=C/c2cc(O)cc(O)c2)cc1 | 9.75 µM (active)
CCCCCNC(=O)N1CCC(CN(Cc2ccc(Cl)cc2)Cc2ccc([N+](=O)[O-])s2)C1 (stereo not given) | inactive
CC(=O)OC(C)OC(=O)C(C)c1ccc(-c2ccccc2)c(F)c1 (stereo not given) | inactive
CN(C)c1ccc2cc(C(=O)N[C@@H](CCCN=C(N)CCl)C(=O)NCc3ccccc3)ccc2c1 | inactive
O=C(OCc1ccccc1)c1ccc(O)cc1 | inactive
Cc1ccc(O)c(N=Nc2ccccc2)n1 | 4.35 µM (active)
CC1(C)Cc2c(sc(NC(=S)NC(=O)c3ccccc3)c2C(=O)O)CO1 | inactive
